Results reported in PubChem BioAssay AID1259343 (VanderVen Lab, College of Veterinary Medicine, Cornell …, 2017).
About 2,900 (47%) of roughly 6,200 compounds were called active. Cut-off read from the data, not from the text of the source: active = inhibition above about 50%; inactive = the rest. The set was probably picked from earlier hits. The list shows a part of the results.

Test: Mycobacterium tuberculosis growth inhibition, primary screen (AID 1259343)
Conditions: inhibition: at 10 µM, stronger effect = higher value; outcome: 10 uM
With `CCOc1cccc(OCc2nc(-c3ccco3)oc2C)c1` the inhibition was 75.2% (active). In the case of `Fc1ccc(-c2c[nH]c(=S)[nH]2)cc1`, the inhibition was 90.2% (active). In the case of `Oc1ccc2[nH]c(-c3ccccc3)nc2c1CN1CCCCC1`, the inhibition was 13.3% (inactive). In the case of `O=c1c2cc(-c3cccs3)nn2ccn1Cc1nc(-c2ccccc2)no1`, the inhibition was 4.57% (inactive). For `CCCN(C)C(=O)c1ccc2c(c1)C(=O)N(c1ccc(OCC)cc1)C2=O`, the inhibition was 21.7% (inactive). With `O=C(c1ccno1)N1CCC(Cc2ccc(F)cc2)CC1` the inhibition was 56.4% (active). With `O=C(Nc1cccc2ncccc12)C1CC2CCCC(C1)C2=O` (stereo unspecified) the inhibition was -15.1% (inactive). For `CCCCCCCC1C(C#N)=C(N)SC(N)=C1C#N`, the inhibition was 93.5% (active). In the case of `COc1ccc(CNC(=O)c2ccc(-c3cccc(Cl)c3)s2)cc1`, the inhibition was 54.9% (active). In the case of `Cc1cc(NC(=O)COc2ccc(Cl)cc2Cl)n(-c2nc(C)c(C)c(=O)[nH]2)n1`, the inhibition was -28.7% (inactive). In the case of `Cc1cc(C)c(-c2nc(NC(=O)C3=COCCO3)sc2C)cc1C`, the inhibition was 11.4% (inactive). For `CCc1c(C)nc(-n2nc(C)cc2NC(=O)c2ccc(C)c(C)c2)[nH]c1=O`, the inhibition was 42.5% (inactive). With `Cc1cc(C(=O)NC(C)Cc2ccc(Br)cc2)on1` (stereo unspecified) the inhibition was 55.5% (active). In the case of `CCCCCCCCN=C1NC(=O)CS1`, the inhibition was 95.8% (active). For `O=[N+]([O-])c1ccc(CON=Cc2ccc(OC(F)F)cc2)cc1`, the inhibition was 55.5% (active). For `FC(F)(F)c1ccc(-c2nc(CSc3nc4cc(Cl)ccc4o3)cs2)cc1`, the inhibition was 87.2% (active). In the case of `COc1ccc(N2C(=O)C3N=NN(Cc4ccccc4C)C3C2=O)cc1Cl` (stereo unspecified), the inhibition was -10.3% (inactive). In the case of `Cc1nc(C(C)C)sc1C(=O)Nc1nc2ccccc2[nH]1`, the inhibition was 100% (active). For `Clc1ccc2c(c1)C(N1CCNCC1)=Nc1ccccc1O2`, the inhibition was 81.5% (active). In the case of `CN1CC(CNC(=O)OCc2ccccc2)CC2c3cccc4c3c(cn4C)CC21` (stereo unspecified), the inhibition was 96.7% (active). With `CCCCc1ccc(NC(=O)CNc2ccccc2C(C)=O)cc1` the inhibition was 90.7% (active). For `Cc1nc(CCNC(=O)c2cc(COc3ccc4c(c3)CCCC4)on2)sc1C`, the inhibition was 67.7% (active). With `OCC#Cc1csc(CN2CCN(c3nccc4ccccc34)CC2)c1` the inhibition was 51.9% (active). In the case of `O=C(Nc1nncs1)c1ccc(C2CCCCC2)cc1`, the inhibition was 82.1% (active). In the case of `Fc1ccc(OCc2nnc(-c3ccc(Br)cc3)o2)cc1`, the inhibition was -26.1% (inactive). In the case of `CC(C)Sc1n[nH]c(=S)s1`, the inhibition was -48.8% (inactive).
